This note sets out measurements from PubChem BioAssay (NCI).

SMILES strings stand for the structures. This is part of a sample that, as a whole, favours compounds with a hit. Of some 79,000 tested, about 15% had one in any assay. Active and inactive are the calls of the source. Cut-off read from the data, not from the text of the source: active = growth inhibition above about 70%; inactive = the rest.

The first experiment can be described thus: NCI Yeast Anticancer Drug Screen. Data for the sgs1 mgt1 strain (AID 161).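 Note: 0% = growth of cultures given vehicle only.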 The note with it: S. cerevisiae sgs1 mgt1 strain, at 50.0 µM, stronger effect = higher value. The essentials:
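Genetically altered yeast, compound exposure, growth inhibition relative to vehicle.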
For `CN(C)CCC(=O)c1ccc(O)cc1`, the growth inhibition is 3.25% (inactive).
The same measure, in the same setting: then `Cc1ccncc1C(N)=O`, with -9.55% (inactive); and `N#Cc1c(N)sc(=S)c2c1CCCC2`, with 29.4% (inactive); and `Nc1nc(N)c(N=Nc2ccc(C(=O)O)cc2)c(N)n1`, with 3% (inactive).
Regarding `NC(C(=O)O)C(O)c1ccco1` (stereo not drawn), the growth inhibition is 3.95% (inactive).
`COc1ccc(Oc2c(I)cc(CC(NC(C)=O)C(=O)O)cc2I)cc1` (stereo not drawn): the growth inhibition is 38.7% (inactive).
Still for that read-out and setting: then `O=[N+]([O-])c1cccc(C(F)(F)F)c1`, with -9.1% (inactive); and `COc1ccc2c(c1)CCc1c-2n[nH]c1-c1[nH]nc2c1CCc1cc(OC)ccc1-2`, with -11.2% (inactive); and `O=C1c2ccccc2C(=O)N1OCc1ccccc1`, with -14.4% (inactive).
On to `CCOC(=O)c1[nH]c(C)c(C(C)=O)c1C`, for which the growth inhibition is 9% (inactive).
`O=C(O)c1ccnc(Br)c1`: the growth inhibition is -31.1% (inactive).
On to `COc1ccc(-c2cc3c(nn2)-c2ccccc2C3=O)cc1`, for which the growth inhibition was -13% (inactive).
As for `CC(=O)OC1CC2C(C)(C)OC3CC(=O)OCC32C2CCC3(C)C(=CCC3c3ccoc3)C12C` (stereo not drawn), the growth inhibition is -26.6% (inactive).
Same read-out and setting: then `CC(=O)Nc1ccc(NC(C)=O)c2c1C(=O)c1ccccc1C2=O`, with -10.3% (inactive); and `CCOc1ccccc1/C=N/Nc1nc2ccccc2o1`, with -2.8% (inactive); and `CCOC(=O)c1ccc(Nc2sc(C(=O)c3cccc([N+](=O)[O-])c3)c(N)c2C#N)cc1`, with -0.95% (inactive).
Take `CC(=O)OCCO`: the growth inhibition is -9.65% (inactive).
As to `O=C(/C=C/C(=O)c1ccccc1)c1ccccc1`, the growth inhibition was 28.1% (inactive).
As for `C=CCNC(=O)c1ccc(OC)cc1`, the growth inhibition was 22.5% (inactive).
The same measure, in the same setting: the value for `CC(=O)c1cc2c(cc1F)C(C)(C)CCC2(C)C` was -19.1% (inactive).
Take `CCc1nc(N)nc(N)c1-c1ccc(Cl)cc1`: the growth inhibition was -4.45% (inactive).
As to `CCCC[P+](c1ccccc1)(c1ccccc1)c1ccccc1`, the growth inhibition is 48.4% (inactive).
As for `COC1=CC(=O)c2nc(Cl)ccc2C1=O`, the growth inhibition is 35.2% (inactive).
Consider `COCCCC/C(=N\OCCN)c1ccc(C(F)(F)F)cc1`, for which the growth inhibition was 12.6% (inactive).
On to `CCS(=O)(=O)CCCl`, for which the growth inhibition was 2.3% (inactive).
As for `Nc1nc2c(c(-c3nc(N)nc4c3CCc3ccccc3-4)n1)CCc1ccccc1-2`, the growth inhibition is -25.1% (inactive).
For `C[N+](C)(C)C(=O)c1ccccc1`, the growth inhibition is 22.1% (inactive).
As to `CCCCC(=O)c1ccc(OC)cc1`, the growth inhibition was 2.75% (inactive).
With `COc1cc(C(=O)NC(=S)Nc2ccc3ccccc3c2)cc(OC)c1OC`, the growth inhibition was 6.25% (inactive).
Take `CCC/C=C(/C(C)=O)C(=O)OCC`: the growth inhibition was -7% (inactive).
For the molecule `CCOC(=O)c1cc2cccc(OC)c2oc1=O`, the growth inhibition is -5.65% (inactive).
For `O=C(Nc1cccc(NC(=O)Nc2cc(C(F)(F)F)ccc2Cl)c1)Nc1cc(C(F)(F)F)ccc1Cl`, the growth inhibition was 9.55% (inactive).
Consider `C=C1CC/C=C(\C)C(=O)C[C@@H]2[C@@H]1CC2(C)C`, for which the growth inhibition was 20.2% (inactive).
For `Cc1cc(C)c(CC(=O)O)c(C)c1`, the growth inhibition is 16.9% (inactive).
Regarding `CCOc1ccc(/C=C/C(=O)c2ccccc2)cc1`, the growth inhibition was 24.6% (inactive).
`O=C1C=CC2=C3c4cc(O)c(O)cc4CC3(O)COC2=C1O` (stereo not drawn): the growth inhibition was -9.1% (inactive).
Take `COc1cc2c3c(n(C)c(=O)c2cc1OC)-c1cc2c(cc1C3=O)OCO2`: the growth inhibition was -1.5% (inactive).
The same measure, in the same setting: then `O=c1cc(-c2ccccc2)[nH]c(=S)[nH]1`, with 8.65% (inactive); and `C=CCc1cc(C(C)=O)cc(OC)c1O`, with 5.7% (inactive).

A short description of a further experiment: NCI Yeast Anticancer Drug Screen. Data for the cln2 rad14 strain (AID 165).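 Note: 0% = growth equal to vehicle treated cultures.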 The note with it: S. cerevisiae cln2 rad14 strain, at 50.0 µM, stronger effect = higher value. A digest of the protocol: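 Each compound was tested on cln2 rad14 yeast. Inhibition of growth was calculated against vehicle-exposed controls.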
Regarding `CN(C)CCC(=O)c1ccc(O)cc1`, the growth inhibition is -22.2% (inactive).
With `Cc1ccncc1C(N)=O`, the growth inhibition is -0.85% (inactive).
Same read-out and setting: the value for `N#Cc1c(N)sc(=S)c2c1CCCC2` was 1.8% (inactive).
Consider `Nc1nc(N)c(N=Nc2ccc(C(=O)O)cc2)c(N)n1`, for which the growth inhibition was 19.6% (inactive).
As to `NC(C(=O)O)C(O)c1ccco1` (stereo not drawn), the growth inhibition is 13.8% (inactive).
As to `COc1ccc(Oc2c(I)cc(CC(NC(C)=O)C(=O)O)cc2I)cc1` (stereo not drawn), the growth inhibition is 51.5% (inactive).
On to `O=[N+]([O-])c1cccc(C(F)(F)F)c1`, for which the growth inhibition is -23.9% (inactive).
As for `COc1ccc2c(c1)CCc1c-2n[nH]c1-c1[nH]nc2c1CCc1cc(OC)ccc1-2`, the growth inhibition was -5.55% (inactive).
With `O=C1c2ccccc2C(=O)N1OCc1ccccc1`, the growth inhibition is 3.05% (inactive).
Regarding `CCOC(=O)c1[nH]c(C)c(C(C)=O)c1C`, the growth inhibition was -10.5% (inactive).
For the molecule `O=C(O)c1ccnc(Br)c1`, the growth inhibition was 11.7% (inactive).
In the case of `COc1ccc(-c2cc3c(nn2)-c2ccccc2C3=O)cc1`, the growth inhibition was -10.4% (inactive).
In the case of `CC(=O)OC1CC2C(C)(C)OC3CC(=O)OCC32C2CCC3(C)C(=CCC3c3ccoc3)C12C` (stereo not drawn), the growth inhibition was 17.8% (inactive).
With `CC(=O)Nc1ccc(NC(C)=O)c2c1C(=O)c1ccccc1C2=O`, the growth inhibition was 2.15% (inactive).
Regarding `CCOc1ccccc1/C=N/Nc1nc2ccccc2o1`, the growth inhibition is -23.8% (inactive).
Still for that read-out and setting: the value for `CCOC(=O)c1ccc(Nc2sc(C(=O)c3cccc([N+](=O)[O-])c3)c(N)c2C#N)cc1` was 5.75% (inactive).
The same measure, in the same setting: then `CC(=O)OCCO`, with -6.35% (inactive); and `O=C(/C=C/C(=O)c1ccccc1)c1ccccc1`, with -31.4% (inactive).
For the molecule `C=CCNC(=O)c1ccc(OC)cc1`, the growth inhibition was 1.7% (inactive).
Same read-out and setting: then `CC(=O)c1cc2c(cc1F)C(C)(C)CCC2(C)C`, with -32.5% (inactive).
Regarding `CCc1nc(N)nc(N)c1-c1ccc(Cl)cc1`, the growth inhibition was -42.5% (inactive).
On the same count and under the same terms, the value for `CCCC[P+](c1ccccc1)(c1ccccc1)c1ccccc1` was 37.2% (inactive); that for `COC1=CC(=O)c2nc(Cl)ccc2C1=O` was -1% (inactive); that for `COCCCC/C(=N\OCCN)c1ccc(C(F)(F)F)cc1` was -3.9% (inactive).
`CCS(=O)(=O)CCCl`: the growth inhibition was 5.9% (inactive).
Same read-out and setting: then `Nc1nc2c(c(-c3nc(N)nc4c3CCc3ccccc3-4)n1)CCc1ccccc1-2`, with 3.05% (inactive); and `C[N+](C)(C)C(=O)c1ccccc1`, with 11.1% (inactive); and `CCCCC(=O)c1ccc(OC)cc1`, with 6.75% (inactive).
In the case of `COc1cc(C(=O)NC(=S)Nc2ccc3ccccc3c2)cc(OC)c1OC`, the growth inhibition was -6.15% (inactive).
The same measure, in the same setting: the value for `CCC/C=C(/C(C)=O)C(=O)OCC` was 0.2% (inactive).
In the case of `CCOC(=O)c1cc2cccc(OC)c2oc1=O`, the growth inhibition was -4.75% (inactive).
In the case of `O=C(Nc1cccc(NC(=O)Nc2cc(C(F)(F)F)ccc2Cl)c1)Nc1cc(C(F)(F)F)ccc1Cl`, the growth inhibition is 19.4% (inactive).
Regarding `C=C1CC/C=C(\C)C(=O)C[C@@H]2[C@@H]1CC2(C)C`, the growth inhibition was 18.6% (inactive).
`Cc1cc(C)c(CC(=O)O)c(C)c1`: the growth inhibition was 12.3% (inactive).
With `CCOc1ccc(/C=C/C(=O)c2ccccc2)cc1`, the growth inhibition was -20.1% (inactive).
Take `O=C1C=CC2=C3c4cc(O)c(O)cc4CC3(O)COC2=C1O` (stereo not drawn): the growth inhibition is -6.7% (inactive).
Still for that read-out and setting: the value for `COc1cc2c3c(n(C)c(=O)c2cc1OC)-c1cc2c(cc1C3=O)OCO2` was 53.3% (inactive); that for `O=c1cc(-c2ccccc2)[nH]c(=S)[nH]1` was -24.8% (inactive).
In the case of `C=CCc1cc(C(C)=O)cc(OC)c1O`, the growth inhibition is -16.5% (inactive).
